{
  "source": "paper PMC7819943",
  "about": "“Rice protein-binding microarrays: a tool to detect cis-acting elements near promoter regions in rice”",
  "note": "Whole data set: some 68,000 sequences, median “fluorescence intensity (a.u.)” near 9,100, cut for the highest 2% near 16,000. What follows is part of a selection rich in the highest values, with near analogues and random picks from the rest.",
  "data": [
    {"biological_target": "OsWRKY34 (Oryza sativa, UniProt Q0JBA9 1-250)", "sequence (Q0JBA9 entry or part of it)": "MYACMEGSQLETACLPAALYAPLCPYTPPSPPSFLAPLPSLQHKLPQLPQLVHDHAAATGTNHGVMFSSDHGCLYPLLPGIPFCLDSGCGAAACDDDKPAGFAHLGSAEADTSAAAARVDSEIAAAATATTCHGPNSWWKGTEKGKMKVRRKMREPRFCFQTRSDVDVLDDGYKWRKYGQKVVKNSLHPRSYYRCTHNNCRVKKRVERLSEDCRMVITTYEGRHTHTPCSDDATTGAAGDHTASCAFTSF", "experiment": "protein-binding microarray (RPBM); PBS, 2% BSA, 51.3 ng/ul salmon testes DNA, 50 uM zinc acetate, 200 nM TF, 25 C, 1 h; high values mean tight binding", "settings": "protein: recombinant; tags: N-terminal polyhistidine and DsRed monomer fusion (pET32a); label: CyDye5-dUTP incorporated in the synthesized complementary strand; 3' TTTTT single-stranded linker to array surface; dsDNA, one strand shown", "summary_of_the_method": "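Binding signal here means per-feature fluorescence intensity in arbitrary units. The values were read on an Axon 4000B scanner after a custom Agilent array, double-stranded by primer extension with Cy5-dUTP, was incubated with 200 nM protein at 25 °C for 1 h in PBS with 2% BSA, salmon testes DNA and 50 µM zinc acetate, then washed. The proteins were transcription factors with an N-terminal polyhistidine tag and DsRed, expressed in E. coli BL21-CodonPlus and purified on Ni–NTA.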", "values": [
      {"sequence": "TATGCATACTTTTTTATCACTGTAGTTACTAGCTAAGATCCGGAGTCACCTAGTGCAG", "binding signal": "9000 fluorescence intensity (a.u.)"},
      {"sequence": "CCTCTCTTTCTCTCACTCTCTGTGACTCTTGTCTTTTTGTCGGAGTCACCTAGTGCAG", "binding signal": "8390 fluorescence intensity (a.u.)"},
      {"sequence": "GCCCTTTTCACGGTTTTTCCTGATCTTTCTGGGCTTTCTCCGGAGTCACCTAGTGCAG", "binding signal": "18800 fluorescence intensity (a.u.)"},
      {"sequence": "TCTCTCTGGGAGGTCTCGCGGAAGGTGGTGGGGTTGGGCCCGGAGTCACCTAGTGCAG", "binding signal": "11500 fluorescence intensity (a.u.)"},
      {"sequence": "AGAGAGAGGTTGCTGTTTCGATGCGTATTTCTGCAGCTTTCGGAGTCACCTAGTGCAG", "binding signal": "10100 fluorescence intensity (a.u.)"},
      {"sequence": "ATATAAGGGATTTTGAGTTTTTGATTGCAACGTTTGACCACGGAGTCACCTAGTGCAG", "binding signal": "8550 fluorescence intensity (a.u.)"},
      {"sequence": "CGCCGCCTTTGCCACTATCGCTCCCTCCTCCAGCCGGATCCGGAGTCACCTAGTGCAG", "binding signal": "10600 fluorescence intensity (a.u.)"},
      {"sequence": "GTTGACGTCTCCCAAGTGCCACACCCGCCGCCACGTCACTCGGAGTCACCTAGTGCAG", "binding signal": "8880 fluorescence intensity (a.u.)"},
      {"sequence": "CTTGGATTCTGAGGTGGGCTTGAACTTGATATGAATTAGGCGGAGTCACCTAGTGCAG", "binding signal": "8100 fluorescence intensity (a.u.)"},
      {"sequence": "TTGGGGTTGGCGGGAATTAGGGTTTCGTTGGTGGGGTTTTCGGAGTCACCTAGTGCAG", "binding signal": "25900 fluorescence intensity (a.u.)"},
      {"sequence": "TAATAAGTGAGACCAAATATTGATTGTGTAGTATATATTTCGGAGTCACCTAGTGCAG", "binding signal": "8670 fluorescence intensity (a.u.)"},
      {"sequence": "TTGTCTTCCTTTGTTTCGACTGGTCCAGTTTCGTCCTCTCCGGAGTCACCTAGTGCAG", "binding signal": "10300 fluorescence intensity (a.u.)"},
      {"sequence": "ACTCCCTCCGTTTCAAAATGTTTGACATCATTGACTTTTTCGGAGTCACCTAGTGCAG", "binding signal": "11100 fluorescence intensity (a.u.)"},
      {"sequence": "TAGTGTTGGTTTGATTTTTATATCACTAGAGATGAACTAACGGAGTCACCTAGTGCAG", "binding signal": "8560 fluorescence intensity (a.u.)"},
      {"sequence": "TGTGGAGTTTGAGGATTGCACAATAATCTCAGGGGCGGGCCGGAGTCACCTAGTGCAG", "binding signal": "8590 fluorescence intensity (a.u.)"},
      {"sequence": "AGGGAGAGTGTGGGTGCGTGGGGCATATGGTGGTGCGGTGCGGAGTCACCTAGTGCAG", "binding signal": "9950 fluorescence intensity (a.u.)"},
      {"sequence": "TCTGCTTTTATTCATCGGTTTCATTAATTGTTTCTGTTACCGGAGTCACCTAGTGCAG", "binding signal": "17200 fluorescence intensity (a.u.)"},
      {"sequence": "GCCGGAGTCCATCGCCCTACATTGCCCACCAACCGCACGCCGGAGTCACCTAGTGCAG", "binding signal": "10200 fluorescence intensity (a.u.)"},
      {"sequence": "TCGGTTTGTTTTTTTCCGGTTTATCTTCTTTCGGTTTTTTCGGAGTCACCTAGTGCAG", "binding signal": "18500 fluorescence intensity (a.u.)"},
      {"sequence": "CCCTTGGGTTGGGTTGTGTTGCTCCCTCTGCTGCATTAATCGGAGTCACCTAGTGCAG", "binding signal": "18100 fluorescence intensity (a.u.)"},
      {"sequence": "AAATATTTGACCGTTCGTTTATTATTTTTATTTTTTTTACCGGAGTCACCTAGTGCAG", "binding signal": "12200 fluorescence intensity (a.u.)"},
      {"sequence": "AAATCATTTAGAAACACAACCTTTTCCACTGTTCAGGATTCGGAGTCACCTAGTGCAG", "binding signal": "8030 fluorescence intensity (a.u.)"},
      {"sequence": "TGGGGTTGAGGGAGGGTGCCGCGGGTGGCTGGCGGAGGACCGGAGTCACCTAGTGCAG", "binding signal": "10600 fluorescence intensity (a.u.)"},
      {"sequence": "TGGGGCTTCTGGTGTGCTCGGTGGTGTTCGCCGCGGCGGCCGGAGTCACCTAGTGCAG", "binding signal": "14200 fluorescence intensity (a.u.)"},
      {"sequence": "GGACCTACTTTCGCGATTTTCCCCGGTTGGCCACTACTTTCGGAGTCACCTAGTGCAG", "binding signal": "18800 fluorescence intensity (a.u.)"},
      {"sequence": "AGTAGTCCTTCAAGCTCCAATCATATACCCCTGATACTAACGGAGTCACCTAGTGCAG", "binding signal": "8300 fluorescence intensity (a.u.)"},
      {"sequence": "TTTTGTCTACTGCGCCTACCACGCCGTTGTCCACTACCTCCGGAGTCACCTAGTGCAG", "binding signal": "10400 fluorescence intensity (a.u.)"},
      {"sequence": "ATAACTCGGGTCGGACTCGGACCTCAGGCCCACGTATTCCCGGAGTCACCTAGTGCAG", "binding signal": "8400 fluorescence intensity (a.u.)"},
      {"sequence": "GAGGACGAAGTGGAGGCGGAGGGCAGGTGGGGAGGAGAGCCGGAGTCACCTAGTGCAG", "binding signal": "8660 fluorescence intensity (a.u.)"},
      {"sequence": "CATTGACTTTTTTAAACATGTTTGACTGTTCGTCTTATTCCGGAGTCACCTAGTGCAG", "binding signal": "11500 fluorescence intensity (a.u.)"},
      {"sequence": "AGGGTTGTGATTGGTTGGGAAGAGAATGTTGGTAGATAAGCGGAGTCACCTAGTGCAG", "binding signal": "9400 fluorescence intensity (a.u.)"},
      {"sequence": "GCCATCCACTTGTGCTGCCAATTTGCTCAATCCCGACAAGCGGAGTCACCTAGTGCAG", "binding signal": "8220 fluorescence intensity (a.u.)"},
      {"sequence": "CTGGTTCGGGAATTTCTGGGTGTATAGGGAAATAATTTATCGGAGTCACCTAGTGCAG", "binding signal": "8060 fluorescence intensity (a.u.)"},
      {"sequence": "GGGCGTGTGGTTGAGAACTTGATTGGGATGATGATGAGACCGGAGTCACCTAGTGCAG", "binding signal": "10400 fluorescence intensity (a.u.)"},
      {"sequence": "TTTCTTTTTTTTGCCTACCTTTACTTTACACCAAAAACTGCGGAGTCACCTAGTGCAG", "binding signal": "8630 fluorescence intensity (a.u.)"},
      {"sequence": "CCATTGTTAGGGTTAAGTCTTATTTCACCACATCGTTTTTCGGAGTCACCTAGTGCAG", "binding signal": "8740 fluorescence intensity (a.u.)"},
      {"sequence": "TAAGTTGTTTGACTTTTTTTCTAGTCAAACTTGTCTGAGTCGGAGTCACCTAGTGCAG", "binding signal": "17000 fluorescence intensity (a.u.)"},
      {"sequence": "ATCTATGTTTTTCTGCGGGCCGGGTTGGTTTGTTTCCTACCGGAGTCACCTAGTGCAG", "binding signal": "10300 fluorescence intensity (a.u.)"},
      {"sequence": "TCGTTTCAAAATACTTGACACCGTTGACTTTTTAGTACGTCGGAGTCACCTAGTGCAG", "binding signal": "23300 fluorescence intensity (a.u.)"},
      {"sequence": "TCTCTTTCTCTCTCTCCTCTTCTTCCTTGGCGAGTTGTGCCGGAGTCACCTAGTGCAG", "binding signal": "8080 fluorescence intensity (a.u.)"},
      {"sequence": "TAGCACTAAAACGAGAGGCCTTTTGATTTAGATTTTGCCACGGAGTCACCTAGTGCAG", "binding signal": "21900 fluorescence intensity (a.u.)"},
      {"sequence": "ATTTTGATTAGTGCGTTTGATTAGTGGTGTTTATTATGTCCGGAGTCACCTAGTGCAG", "binding signal": "9410 fluorescence intensity (a.u.)"}
    ]}
  ]
}
